Sampled rows, rich in hits. Any-hit rate of the full collection: about 3.2%.
p53 reactivator: qHTS assay for re-activators of p53 using a Luc reporter; Potency, µM (titrated, usually from 92.2 µM), inactives show at the highest dose activity change, positive = activation, hits mostly activators; 320,000 compounds, 0.063% hits; AID 504706, 2011; H1299 p53-A138V BP100-luciferase reporter, luminescence, 24 h; further: potency means the concentration at half of the fitted maximal effect; % of control where 0% means no effect; nearly all actives have a fitted effect of over 45% in size
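p53-null H1299 cells stably carrying temperature-sensitive p53-A138V and a BP100-luciferase reporter were pinned with compounds (4-point, 1:5 series) and held 24 hrs at 37 deg C. Luminescence was read 10 min after detection reagent.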
A549 tox-1: Nrf2 qHTS screen for inhibitors: counterscreen for cytotoxicity. A549 ARE-Fluc cells, CellTiter-Fluor viability, 18-24 h. Potency, µM (doses to about 46 µM), for the others: top-dose activity change, negative = cytotoxicity, actives largely listed as inhibitors. 390,000 compounds, 0.16% hits. AID 504648, 2011; further: potency means the concentration at half of the fitted maximal effect; on the % scale 0 is the no-effect control and ±100 the full control effect
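Cytotoxicity counterscreen: CellTiter-Fluor fluorescence was measured in A549 ARE_Fluc cells after 18-24 h of compound exposure in a concentration series. The subsequent BugLite luminescent read reports ARE-luciferase activity.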
IL-2 act: qHTS of IL-2 Activators | IL-2 activation reporter assay, cell-based qHTS; stimulated with anti-CD3/CD4/CD28 beads; in transgenic mouse T cells | activation, % (series mostly up to about 46 µM) | 360,000 compounds, 0.065% hits; in the data active means activation above about 50%; inconclusive means mostly about 30% to 49%; further: 0% is about no effect
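Unstimulated transgenic mouse T cells, 750 per well, received compound and, after 60 minutes, anti-CD3/anti-CD4 bead plus anti-CD28 stimulation. EGFP and DsRed were quantified after 18 hours.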
Nrf2 activator: qHTS of Nrf2 Activators | AREc32 ARE-luciferase reporter (MCF7-derived line), luminescence, 24 h | Potency, µM (top dose mostly 46.1 µM), inactives show at the top dose activation, actives largely listed as activators | 410,000 compounds, 0.31% hits | AID 624171, 2012; further: potency means the concentration at half of the fitted maximal effect; % of control where 0% means no effect; nearly all actives have a fitted effect of over 65% in size
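Luciferase luminescence (Steady-Glo, 30 min at room temperature) served as the read-out of ARE activation in AREc32 cells treated with compounds for 24 hr at 37 deg C.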
BRCA1 expr act: qHTS Assay to Identify Small Molecule Activators of BRCA1 Expression | AID 624202, 2012 | Potency, µM (titrated, usually from 46.1 µM), inactives show top-dose activation, actives largely listed as activators | 380,000 compounds, 1.1% hits | MCF7-BRCA1-FFLuc reporter, luminescence, 48 h; response scale: scaled: vehicle 0%, 10 µM genistein 100%; further: potency means the concentration at half of the fitted maximal effect; nearly all actives have a fitted effect of over 80% in size
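Luminescence from a BRCA1-driven firefly luciferase in MCF7 cells was read after 48 h compound exposure at 37 C. Data normalized against DMSO and a 10microM genistein activation control, then curve-fitted across the titration.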
Nrf2 block: Nrf2 qHTS screen for inhibitors; 360,000 compounds, 2.1% hits; Potency, µM (highest dose often 46 µM), for the others: top-dose activity change, negative = inhibition, most hits filed as inhibitors; A549 ARE-Fluc reporter, luciferase luminescence, 18-24 h; further: potency means the concentration at half of the fitted maximal effect; on the % scale 0 is the no-effect control and ±100 the full control effect; nearly all actives have a fitted effect of over 60% in size
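Two sequential reads on A549 ARE_Fluc cells exposed to compound for 18-24 h: a CellTiter-Fluor fluorescence read for viability, then a luciferase luminescence read for Nrf2/ARE activity.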
FLuc enzyme inh: Nrf2 qHTS screen for inhibitors: Purified Fluc Biochemical Counterscreen for Hit Validation; shares compounds with Nrf2 block; purified firefly luciferase, luminescence inhibition; Potency, µM (series often up to 57.5 µM), for inactives: top-dose activity change, negative = inhibition, actives largely listed as inhibitors; 1,400 compounds, 4% hits; AID 720522, 2013; further: potency means the concentration at half of the fitted maximal effect; on the % scale 0 is the no-effect control and ±100 the full control effect; nearly all actives have a fitted effect of over 65% in size
Target sequence (P08659 whole entry, looked up): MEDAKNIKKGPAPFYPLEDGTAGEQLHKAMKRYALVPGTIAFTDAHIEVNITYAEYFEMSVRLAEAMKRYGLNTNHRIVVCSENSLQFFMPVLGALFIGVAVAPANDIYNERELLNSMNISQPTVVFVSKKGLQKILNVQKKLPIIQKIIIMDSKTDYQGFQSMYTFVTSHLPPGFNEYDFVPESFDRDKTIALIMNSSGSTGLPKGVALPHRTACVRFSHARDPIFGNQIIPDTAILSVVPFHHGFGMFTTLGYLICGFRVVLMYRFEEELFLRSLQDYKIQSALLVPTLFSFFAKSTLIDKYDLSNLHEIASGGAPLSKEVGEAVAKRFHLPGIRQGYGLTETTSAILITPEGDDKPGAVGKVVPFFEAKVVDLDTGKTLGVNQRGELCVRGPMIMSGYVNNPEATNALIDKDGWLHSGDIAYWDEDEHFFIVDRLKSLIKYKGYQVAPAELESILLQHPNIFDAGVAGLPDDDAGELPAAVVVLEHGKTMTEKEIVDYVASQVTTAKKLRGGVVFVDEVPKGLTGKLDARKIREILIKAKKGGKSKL
A549 tox-2: Nrf2 qHTS screen for inhibitors: A549 ARE-Fluc Cytotoxicity Counterscreen for Hit Validation | 1,400 compounds, 2% hits | Potency, µM (doses to about 46.1 µM), without a hit: at the top dose activity change, negative = cytotoxicity, actives largely listed as inhibitors | shares compounds with Nrf2 block | A549 ARE-Fluc cells, cytotoxicity counterscreen;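 further: potency means the concentration at half of the fitted maximal effect; cells exposed to compounds for 18 to 24 hours; on the % scale 0 is the no-effect control and ±100 the full control effect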
Nrf2 ARE inh: Nrf2 qHTS screen for inhibitors: Nrf2 A549 ARE-Fluc Confirmation Assay for Hit Validation; A549 ARE-firefly luciferase reporter, luminescence; Potency, µM (top dose mostly 46.1 µM), inactives show top-dose activity change, negative = inhibition, hits mostly inhibitors; AID 720524, 2013; shares compounds with Nrf2 block; 1,400 compounds, 74% hits; further: potency means the concentration at half of the fitted maximal effect; on the % scale 0 is the no-effect control and ±100 the full control effect; nearly all actives have a fitted effect of over 65% in size
* marks the source's active call; other numbers are inactive results; u = inconclusive; x = no result given; ! = not confirmed by another sample; [ ] = dose if it differs, or a comment. Unless noted, the call rests on the fitted dose curve; in most records, active means well fitted curve in the direction sought with a large enough effect; inconclusive means small, poorly fitted or top-dose-only effect, or another doubt; inactive means no such curve, though single readings can be large; an effect the other way counts as inactive or inconclusive.

SMILES	p53 reactivator	A549 tox-1	IL-2 act	Nrf2 activator	BRCA1 expr act	Nrf2 block	FLuc enzyme inh	A549 tox-2	Nrf2 ARE inh
CC(C)c1ccc(NC(=O)CCNS(=O)(=O)c2ccc3c(c2)CCCC(=O)N3)cc1	x	10%	x	1%	-18%	9%	x	x	x
O=C(Nc1ccc(S(=O)(=O)N2CCCC2)cc1)c1ccc(CN2CCc3ccccc3C2)cc1	4%	-7%	-4	5%	-70%	1.5µM*	0%	-16%	1.6µM*
Cc1cc2cc(OCc3ccccc3)ccc2n1C	8%	-8%	-3	7%	u	8%	x	x	x
CCN(CC)C(=O)[C@H]1C[C@H](CC(=O)NC(C)(C)C)C(=O)N2CCc3c([nH]c4ccc(Cl)cc34)[C@]12C	-3%	-8%	0	6%	-8%	-18%	x	x	x
COc1ccc(NC(=O)c2c(NCc3ccc(C)o3)sc3c2CCC(C)C3)cc1 (centres undefined)	x	2%	x	8%	x	x	x	x	x
C/C(=N\Nc1ccc2nncn2n1)c1ccccn1	u	-27%	-1	0%	-82%	3.7µM*	-17%	-9%	2.6µM*
CCC(C)NC(=O)C1CCN(C(=O)c2cc3sccc3n2Cc2ccc(Cl)cc2)CC1 (centres undefined)	x	u	x	-1%	x	2.3µM*	1%	u	6.5µM*
O=[N+]([O-])c1ccc(C[n+]2cccc3c4ccccc4ccc32)cc1	1%	u	-2	-1%	-22%	3.7µM*	2%	-1%	3.7µM*
COc1cc2c(C#N)c(N3CCN(C)CC3)nc(N)c2c(N)n1	4%	x	x	x	x	x	x	x	x
O=C(CSc1nc2c([nH]c3ccccc32)c(=O)n1-c1cccc(Cl)c1)NCc1ccccc1	x	-18%	x	1%	-42%	x	x	x	x
COc1ccccc1/C=C/C(=O)N1CCc2cc(OC)c(OC)cc2C1C (centres undefined)	-36%	-11%	-2	0%[9.22 µM]	-17%	u	2%	-6%	7.3µM*
CCOc1ccc(NC(=O)c2ccc(CN3CCc4ccccc4C3)cc2)cc1	10%	-3%	-3	0%[9.22 µM]	-22%	u	x	x	x
CCN(CC)c1ccc(C(=C2C=CC(=[N+](CC)CC)C=C2)c2ccccc2)cc1	x	9.2µM*	0	-3%	-85%	1.3µM*	21µM*	6.5µM*	0.73µM*
Cc1c(/C=C/c2ccnc3ccccc23)ccc(N(C)C)c1C	x	x	x	x	-4%	x	-21%	-16%	u
Cc1cc(/C=C2/C(=O)NN(c3ccccc3)C2=O)c(C)n1-c1ccc(O)cc1	18%	u	-2	0%	12%	u	x	x	x
O=C1CCc2cc(S(=O)(=O)Nc3ccc4c(c3)CCC4)ccc2N1	x	3%	x	x	x	u	x	x	x
O=C(Nc1ccc(Cl)c(Cl)c1)c1ccc(Cn2cc(Cl)cn2)cc1	u	u	-3	18%	-33%	u	x	x	x
c1ccc(CSc2nnc(Cc3ccccn3)o2)cc1	10%	3%	0	2%	45%	28%	x	x	x
O=C(NCc1ccc2c(c1)OCO2)c1ccc2c(=O)n(C3CCCC3)c(=O)[nH]c2c1	4%	u	4	4%	-42%	8.2µM*	0%	-9%	0.23µM*
CC(C)c1ccc(-n2c(-c3ccccc3)c[n+]3c2CCc2ccccc2-3)cc1	-1%	10µM*	-1	24%	-80%	2.1µM*	2%	u	2.6µM*
O=C(Nc1ccc(-c2nc3ccccc3s2)cc1)c1cc(-n2cnnc2)ccc1Cl	-2%	u	-2	3%	-56%	2.3µM*	u	-13%	7.3µM*
CCCCOc1cc(C(=O)NCCN(CC)CC)c2ccccc2n1	0%	-6%	0	4%	-12%	9.2µM*!	-1%	-2%	6.5µM*
CCN1CCN(CC(=O)Nc2nc3ccc(C)cc3s2)CC1	u	2%	0	4%	36%	2%	x	x	x
COc1cccc(C(=O)Nc2ccccc2)c1	u	-8%	2	3%	u	u	x	x	x
Cc1ccc(S(=O)(=O)CC2CSc3nc4ccccc4n32)cc1 (centres undefined)	-5%	0%	0	-1%	-34%	0.73µM*	0%	-1%	1.3µM*
SMILES	p53 reactivator	A549 tox-1	IL-2 act	Nrf2 activator	BRCA1 expr act	Nrf2 block	FLuc enzyme inh	A549 tox-2	Nrf2 ARE inh
CCOc1ccc(-n2c(=O)c3c4c(sc3n(Cc3cccc(C)c3)c2=O)CCCC4)cc1	x	-8%	x	0%	x	1%[9.27 µM]	x	x	x
Cc1cc2cc(CN(Cc3ccco3)S(=O)(=O)c3c(C)ccc4nsnc34)c(=O)[nH]c2cc1C	5%	-21%	1	0%	-82%	2.3µM*	u	-30%	3.3µM*
O=C(NCc1ccccc1)C1=C[C@@H](c2csc3ccccc23)C[C@@H](OCc2ccc(CO)cc2)O1	-1%	u	-1	0%	-45%	6.5µM*	1%	-26%	18µM*
CCN1C(=O)S/C(=C\c2ccc(N3CCOCC3)cc2C)C1=O	u	-3%	-2	4%	u	u	x	x	x
CCOC(=O)c1c(NC(=O)CS(=O)(=O)c2ccc(C)cc2)sc2c1CCCCC2	x	1%	x	0%	x	x	x	x	x
COc1cc(OC)c(/C=C/c2ccccn2)c(OC)c1	x	x	x	x	x	x	3%	-22%	6.5µM*
CCOc1ccc(-c2cc(NC(=O)c3cccc(Cl)c3)c(C(=O)OC)s2)cc1	x	4%	x	0%	x	15%	x	x	x
COc1ccc(Br)cc1CN(C)C(=O)Cc1ccc(OC)c(S(=O)(=O)N2CCOCC2)c1	-19%	11%	0	0%	5%	8.2µM*	4%	-2%	0%
COc1ccc(-c2csc(NC(=O)C3CCN(c4ncnc5sc(C)c(C)c45)CC3)n2)cc1OC	-6%	-15%	-6	3%	-73%	4.1µM*	0%	-10%	6.5µM*
